Among all 360,000 compounds or so, about 7,500 (2.1%) were called active. Another 8% or so got no clear call; they are omitted. This is one part of a sample in which actives are shown more often than they occur. A number with no mark means an inactive call. Calls come from the whole dose curve; as a rule, active = well fitted cell-killing curve with a large enough effect; inconclusive = small, poorly fitted or top-dose-only effect, or effect the other way, or another doubt; inactive = no such curve, though single readings can be large or run the other way.
Test: qHTS for induction of synthetic lethality in tumor cells producing 2HG: qHTS for the HT-1080-IDH1KD cell line;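 for activity, negative = toxicity: 0% = DMSO wells and -100% = cell-free medium wells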
Conditions: HT-1080 IDH1 knockdown viability, ATP luminescence, 48 h; series mostly up to 46.1 µM; activity, negative = toxicity: at the top concentration
Method in brief: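 IDH1KD HT-1080 cells, 750/well, RPMI + 5% FBS; compound pinned after 2 h settling; 48 h, 37 °C; CellTiter-Glo luminescence; % activity normalised to DMSO and no-cell wells; curves fitted, classed by r2 and efficacy.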
Potency is the fitted concentration of half-maximal effect.

Point of comparison: COc1ccc(NC2CCCN(C(=O)c3ccccc3-c3ncc[nH]3)C2)cc1 (stereo unspecified), “activity, negative = toxicity” value -0.498%. Against it:
- COc1cc(-c2nnc(NC(=O)CS(=O)(=O)c3ccc(Cl)cc3)o2)cc(OC)c1OC — lower, -18.1%
- CC(=O)Nc1c(-c2ccc(C)cc2)nc2ccc(Cl)cn12 — higher, 10.7%
- CCCCn1nnnc1C1(C)CCC(=O)N1Cc1ccc(OC)c(OC)c1 (stereo unspecified) — higher, 13.4%
- CCCc1nc2ccccc2n1C(C)C(=O)NC(C)(C)C (stereo unspecified) — higher, 3.92%
- CC1CCCC(C)N1C(=O)COC(=O)c1ccccc1C(=O)c1ccccc1 (stereo unspecified) — higher, 0.369%
- Cc1ccc(C(=O)Nc2ncccc2C)cc1S(=O)(=O)N1CCOCC1 — higher, -0.0269%
- O=C(Nc1ccc2c(c1)CCC2)c1cccc(S(=O)(=O)N2CCN(c3ccc(F)cc3)CC2)c1 — higher, -0.473%
- O=C1NC[C@H](CCCCN2CCN(CCc3ccccc3)C(=O)C2=O)N(CC2CCCCC2)C1=O — higher, 19.7%
- COC(=O)[C@]12CCCCC=C1N(Cc1ccco1)C(=O)[C@H](CC(=O)NCC1CCCCC1)C2 — higher, 5.64%
- CCOC(=O)C1=CCC2C(=O)N(Cc3ccccc3)C(=O)C12 (stereo unspecified) — higher, 16.5%
- COc1ccc(C2=Nc3ccccc3NC(=O)C2N(C(=O)c2cc3ccccc3[nH]2)c2ccccc2)cc1 (stereo unspecified) — lower, -17.6%
- CC(C)Oc1cc(F)ccc1-c1cc(C(=O)Nc2ccc(F)cc2)[nH]n1 — higher, 23.9%
- CS(=O)(=O)Nc1cccc(-c2cn3ccccc3n2)c1 — higher, 2.25%
- COC(=O)c1ccc(-c2c(-c3ccccc3)ncc3cc(OC)c(OC)cc23)cc1 — higher, 12.5%
- COc1cc(C=O)ccc1Oc1nnnn1-c1ccccc1 — higher, 0.603%
- CC(=O)c1cccc(-c2cnc3c(NC=O)cc(-c4ccc(N5CCN(C)CC5)cc4)cn23)c1 — higher, 0.623%
- O=[N+]([O-])c1ccc(C(S(=O)(=O)Cc2ccccc2)S(=O)(=O)Cc2ccccc2)cc1 — higher, 15.6%
- C[C@H]1COc2cc(N3CCSCC3)ccc2S(=O)(=O)N1 — higher, 10.8%
- O=C(O)C1=C(C(=O)O)C2CCC1C2 — higher, 3.61%
- CCCNC(=O)c1cc(C2CCCCN2S(=O)(=O)c2ccc(C#N)cc2)on1 (stereo unspecified) — higher, 14.6%
- O=C1c2cccnc2C(=O)N1Cc1cccs1 — higher, 16%
- CCOc1ccc(CCN2C(=O)c3cccnc3C2=O)cc1OCC — higher, 26.8%
- COc1cc2nc(Cl)nc(NC3CC3)c2cc1OC — lower, -9.28%
- CC(C)CCC(=O)Nc1cc(S(=O)(=O)N2CCOCC2)ccc1N1CCCC1 — higher, 0.313%
- Cc1ccc(-c2ccc(CN3C(C(C)C)C(=O)N(Cc4cn(CCC5OCCCO5)nn4)CCS3(=O)=O)cc2)cc1 (stereo unspecified) — lower, -7.51%
- Cc1cc2c(cc1C)N1C(=O)c3cc4ccccc4cc3NC(=O)C1C(=O)N2 (stereo unspecified) — higher, 1.1%
- CS(=O)(=O)/C(C#N)=C/c1cccn1S(=O)(=O)c1ccc([N+](=O)[O-])cc1 — lower, -6.02%
- O=C(C1CCCO1)N1CCN(C(=O)C23CC4CC(CC(C4)C2)C3)CC1 (stereo unspecified) — higher, 14.9%
- CCN(CC)C(=O)N(CC)Cc1ccccc1 — higher, 2.96%
- CN(/N=C/c1ccccc1)C(=S)c1ccccc1 — lower, -5.97%
- C[C@H]1CN([C@@H](C)CO)C(=O)CCCn2cc(nn2)CO[C@@H]1CN(C)C(=O)Nc1ccccc1 — higher, 1%
- O=C(CSc1nc2cccc(F)c2c(=O)n1-c1ccccc1)Nc1ccc2c(c1)CCC2 — higher, 18.2%
- NC(=O)CSc1nnc(-c2cccc(S(=O)(=O)N3CCOCC3)c2)o1 — lower, -2.93%
- Cn1c(CNC(=O)c2ccco2)nnc1SCC(=O)N1CCN(c2ccccc2)CC1 — higher, 3.17%
- Cc1cc2nnc(SCC(=O)N3CCN(c4ccccc4)CC3)n2c(N)n1 — higher, 21.7%
- CCc1c(N=O)c(-c2ccccc2)n(O)[n+]1[O-] — lower, -7.78%
- CCN(C(=O)Nc1cccc2ccccc12)c1ccccc1 — lower, -4.17%
- COc1cccc(NC(=O)CN(C)C(=O)c2cc(Cl)nc3ccccc23)c1 — lower, -3.44%
- CCN(CC)C(=O)C1=C(C)N(Cc2ccc(F)cc2)C(=O)C(CC(=O)NC2CCCC2)C1 (stereo unspecified) — lower, -4.13%
- O=C(NC1CCCCC1)C(c1cc2ccccc2o1)n1c(=O)c(-c2ccco2)nc2ccccc21 (stereo unspecified) — lower, -16.8%
- CCOC(=O)/C(C#N)=C/c1cn(CCC(=O)O)nc1-c1ccc(Br)cc1 — lower, -2.79%

In the case of CCCCCCCCn1c2c(c(=N)c3c1CCC3)CCCC2, the Potency is reported as 8.2 µM (active).
For Cc1cccnc1NC(=O)c1cccc(S(=O)(=O)N2CCN(c3ccc(F)cc3)CC2)c1, the Potency was 29.1 µM (active).
For CC(=O)c1ccc(-c2cnc3c(NC=O)cc(-c4cccc(NS(C)(=O)=O)c4)cn23)cc1, the Potency was 8.2 µM (active).
For COc1ccc(-c2cc(NC=O)c3ncc(-c4ccccc4)n3c2)cc1OC, the Potency was 16.4 µM (active).
In the case of NC1=CC(=O)C(=O)c2cccnc21, the Potency is reported as 11.6 µM (active).
For Oc1ccc(/C=N/N(Cc2ccccc2)c2ccccc2)cc1, the Potency was 16.4 µM (active).
In the case of Cn1c(Cc2cccc3ccccc23)nnc1SCC(=O)N1CCN(c2cccc(Cl)c2)CC1, the Potency is reported as 20.6 µM (active).
For CC[n+]1cc(C)ccc1/C=C/c1ccc(N(C)C)cc1, the Potency was 7.31 µM (active).
In the case of O=C(O)CCn1cc(/C=C/C(=O)c2ccc(Cl)cc2)c(-c2cccc(Br)c2)n1, the Potency is reported as 23.1 µM (active).

From PubChem BioAssay AID686971 (National Center for Advancing Translational Sciences (NCATS), 2013)
